The values that follow come from PubChem BioAssay (NCATS).

Results filed as inconclusive are left out. A number with no mark means an inactive call. Calls come from the whole dose curve; as a rule, active = well fitted cell-killing curve with a large enough effect; inconclusive = small, poorly fitted or top-dose-only effect, or effect the other way; inactive = flat fitted curve, though single readings scatter.
% is set by controls: 0 for no effect and ±100 for the full control effect.

The test system of this assay is CAOV3. Nature of the assay: Primary qHTS to identify gynecologic anti-cancer compounds using libraries of approved drugs and bioactive compounds (AID 1345084). Note: nearly all actives have a fitted effect of over 55% in size. To be noted: Gynecologic cancer cell panel viability, ATPlite luminescence, 48 h; series mostly up to 57.5 µM; activity change, negative = cytotoxicity: at the top concentration. From the text: National Center for Advancing Translational Sciences [NCATS] Assay Overview: Chemotherapeutic drug responses vary from cancer to cancer and from patient to patient. These variations could be caused by a number of factors including patient genomic background, tumor mutations, tumor heterogeneity, and aspects of drug treatment. Chemotherapeutic drug resistance is also a common issue and can lead to ineffective treatment and patient death. Here we have profiled the cell killing effects of thousands of compounds to characterize the responses in three gynecological cancers, identify cancer-selective compounds, and understand the diversity of responses to these compounds from pan-cancer suppressors to single cell line selective compounds. In this assay, we screened a 7,914 compound drug library that included approved drug and bioactive compounds in six ovarian, three cervical, and […] placental cancer cell lines using the ATPlite assay for cell viability. […] The cervical cancer cell lines included HeLa, Ca Ski, and C-33 A. The placental cancer cell lines included JEG-3. HEK 293T cells were used as the control cell line to determine the selectivity index. ATPlite is a luminescence based assay reliant on the conversion of a luciferase substrate to light in the presence of ATP. As a cytotoxic compound will suppress growth and decrease the number of cells, the concentration of ATP will decrease, and less light signal will be detected in the well.
Assay Protocol Summary: 1,000 cells in 4 uL of media were dispensed into white, solid bottom 1536-well plates using a Multidrop Combi (Thermo Scientific). The Assay plates were incubated for 16 hours at 37 C with 5% CO2 in assay plates, followed by the addition of 23 nL of DMSO or drug dissolved in DMSO. Each compound was assayed in five concentrations (0.092, 0.46, 2.3, 11.5, and 57.5 uM), using the automated Wako 1536 Pin Tool workstation and incubated at 37 C with 5% CO2 48 hours. 4 uL of ATPlite, the ATP monitoring reagent, was then added to the each well of the assay plates using the Multidrop Combi reagent dispenser followed by incubation for 15 minutes at room temperature. The resulting luminescence was measured using the ViewLux plate reader.
Background: In qHTS, concentration-response curves come from the screen itself.
Regarding `C#Cc1ccc(-c2ccccc2F)cc1`, the “activity change, negative = cytotoxicity” value was -2.9%.

Turning to `CC(C(=O)O)c1ccc(/C=C2\CCCCC2=O)cc1` (stereo not given), the “activity change, negative = cytotoxicity” value was -0.358%.

With `CNC[C@H](O)[C@@H](O)[C@H](O)[C@H](O)CO`, the “activity change, negative = cytotoxicity” value was -2.36%.

For the compound `CCc1cc2cc(OC)c(OC)cc2c(Cc2ccccc2)n1`, the “activity change, negative = cytotoxicity” value is -4.84%.

For the compound `O=C(OCC1(COC(=O)c2cccnc2)CCCC(COC(=O)c2cccnc2)(COC(=O)c2cccnc2)C1O)c1cccnc1`, the “activity change, negative = cytotoxicity” value was 11.9%.

In the case of `CCS(=O)(=O)c1ccc(OC)c(C(=O)OC)c1`, the “activity change, negative = cytotoxicity” value is 15.6%.

Take `CC(=O)O[C@@H]1C(=O)O[C@@H]2[C@H]1OC(=O)[C@@H]2OC(C)=O`: the “activity change, negative = cytotoxicity” value was 5.58%.

With `O=C(Oc1ccccc1)c1cccc(C(=O)Oc2ccccc2)c1`, the “activity change, negative = cytotoxicity” value is -16.7% [at 116 µM].

Consider `C#CC(C)(CC)OC(=O)c1ccccc1C(=O)O` (stereo not given), for which the “activity change, negative = cytotoxicity” value is 0.393%.

Consider `Cc1oc(=O)oc1COC(=O)[C@@H]1N2C(=O)[C@@H](NC(=O)[C@H](N)c3ccccc3)[C@H]2SC1(C)C`, for which the “activity change, negative = cytotoxicity” value was 0.607%.

With `O=c1[nH]c2ccccc2c(=O)n1CCCl`, the “activity change, negative = cytotoxicity” value is -2.01%.

In the case of `CCOc1ccc(NS(=O)(=O)c2ccc(N)cc2)nn1`, the “activity change, negative = cytotoxicity” value was 25.9%.

Consider `CC(=O)[C@H]1CC[C@H]2[C@@H]3C=CC4=CC(=O)CC[C@@]4(C)[C@@H]3CC[C@]12C`, for which the “activity change, negative = cytotoxicity” value was -0.161%.

Take `COC(=O)c1ccc(NC(C)=O)cc1OC`: the “activity change, negative = cytotoxicity” value was -1.98%.

As for `OCc1cccnc1`, the “activity change, negative = cytotoxicity” value is 21.9%.

`CCCCCC(=O)O[C@]1(C(C)=O)CC[C@H]2[C@@H]3CCC4=CC(=O)CC[C@]4(C)[C@H]3CC[C@@]21C`: the “activity change, negative = cytotoxicity” value is -11.7%.

For `CCOc1ncc(F)c(=O)[nH]1`, the “activity change, negative = cytotoxicity” value was 6.43%.

`Nc1c(NC/C=C\COc2cc(CN3CCCCC3)ccn2)c(=O)c1=O`: the “activity change, negative = cytotoxicity” value was 18.3%.

With `CCOC(=O)C(=O)CCCCCCl`, the “activity change, negative = cytotoxicity” value is -1.1%.

As for `CC1(C)S[C@@H]2[C@H](NC(=O)C(c3ccccc3)S(=O)(=O)O)C(=O)N2[C@H]1C(=O)O` (stereo not given in full), the “activity change, negative = cytotoxicity” value is 6.54%.

Turning to `N[C@@H](Cn1ccc(=O)c(O)c1)C(=O)O`, the activity change, negative = cytotoxicity was 11.6% [at 6.55 µM].

For the compound `O=c1[nH]c(=O)n([C@H]2O[C@H](CO)[C@@H](O)[C@@H]2O)cc1/C=C\Br`, the “activity change, negative = cytotoxicity” value is -7.17%.

With `CC(COc1ccccc1)NN` (stereo not given), the “activity change, negative = cytotoxicity” value is 10.5%.

With `CC(=O)N1CCN(c2ccc(O)cc2)CC1`, the “activity change, negative = cytotoxicity” value was 11.6%.

For the compound `NCC(=O)O`, the “activity change, negative = cytotoxicity” value was -8.51% [at 25.3 µM].

As for `CCN(CC)C(=O)C1CN2CCc3cc(OC)c(OC)cc3C2CC1OC(C)=O` (stereo not given), the “activity change, negative = cytotoxicity” value was -1.89%.

For `O=C(CS(=O)Cc1ccco1)NC/C=C\COc1cc(CN2CCCCC2)ccn1` (stereo not given), the “activity change, negative = cytotoxicity” value was 2.05%.

As for `CCN(CC)CC(=O)Oc1ccc(NC(C)=O)cc1`, the “activity change, negative = cytotoxicity” value was 0.115%.

Turning to `CC(C)C(=O)OCc1cccc(OC(=O)[C@@H]2N3C(=O)[C@@H](NC(=O)Cc4ccccc4)[C@H]3SC2(C)C)c1`, the “activity change, negative = cytotoxicity” value is 1.31%.

On to `C[C@H](N)C(=O)N[C@@H](C)C(=O)NC1[C@H]2CN(c3nc4c(cc3F)c(=O)c(C(=O)O)cn4-c3ccc(F)cc3F)C[C@@H]12` (stereo not given in full), for which the “activity change, negative = cytotoxicity” value was -13%.

Take `O=C1c2ccccc2CCc2ccccc21`: the “activity change, negative = cytotoxicity” value was 16.2%.

With `CC(=O)OCC(=O)[C@@]1(O)[C@H](OC(C)=O)C[C@H]2[C@@H]3CCC4=CC(=O)C=C[C@]4(C)[C@@]3(F)[C@@H](O)C[C@@]21C`, the “activity change, negative = cytotoxicity” value was -8.86%.

`Cc1ccc2c(Cl)cc(Cl)c(O)c2n1`: the “activity change, negative = cytotoxicity” value was 0.947%.

On to `Cc1nn(-c2ccccc2)c(C)c1/C=N/N1CCN(Cc2ccccc2)CC1`, for which the “activity change, negative = cytotoxicity” value was -2.01%.

As to `Brc1ccc([C@H]2CN3CCSC3=N2)cc1`, the “activity change, negative = cytotoxicity” value is 5.18%.

On to `CC(=O)OC/C=C(C)/C=C/C=C(C)/C=C/C1=C(C)CCCC1(C)C`, for which the “activity change, negative = cytotoxicity” value was -1.01%.

On to `CC[C@@H]([C@H](C)O)n1ncn(-c2ccc(N3CCN(c4ccc(OC[C@@H]5CO[C@@](Cn6cncn6)(c6ccc(F)cc6F)C5)cc4)CC3)cc2)c1=O`, for which the “activity change, negative = cytotoxicity” value is -7.51%.

As for `COC(=O)C1=C(C)NC(C)=C(C(=O)OCCc2ccc(N3CCN(C(c4ccccc4)c4ccccc4)CC3)cc2)C1c1cccc([N+](=O)[O-])c1` (stereo not given), the “activity change, negative = cytotoxicity” value is 7.16%.

As to `Cc1cc(=O)oc2cc(O[C@@H]3SC[C@@H](O)[C@H](O)[C@H]3O)ccc12`, the “activity change, negative = cytotoxicity” value is -4.8%.

For the compound `CCCCOC(=O)CCCCCCCCC(=O)OCCCC`, the “activity change, negative = cytotoxicity” value is 10%.
